Experimental data from PubChem BioAssay AID1159580 (chemical genetic matrix, 2015).
Among all 5,500 compounds or so, about 2,000 (36%) were called active. Inconclusive results (about 18%) are left out. No stated cut-off is given here; in the data, active means normalized growth mostly below about 0.91 (no sharp cut-off); inconclusive means no clear call, values can overlap the other calls; inactive means mostly above about 0.92. Some of the results follow.

Experiment: chemical genetic growth profiling, strain panel (AID 1159580);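 further: tested at 20 µM; growth read once vehicle control cultures reached saturation at 30 °C; 1 = growth at the plate median or of vehicle wells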
Settings: growth OD
[1] = S. cerevisiae deletion strains, locus YAR019C, strain CDC15, stronger effect = lower value
[2] = S. cerevisiae deletion strains, locus YBL105C, strain PKC1, stronger effect = lower value
[3] = S. cerevisiae deletion strains, locus YBR135W, strain CKS1, stronger effect = lower value
[4] = S. cerevisiae deletion strains, locus YBR136W, strain MEC1, stronger effect = lower value
[5] = S. cerevisiae deletion strains, locus YBR160W, strain CDC28, stronger effect = lower value
[6] = S. cerevisiae deletion strains, locus YDL017W, strain CDC7, stronger effect = lower value
[7] = S. cerevisiae deletion strains, locus YDL028C, strain MPS1, stronger effect = lower value
[8] = S. cerevisiae deletion strains, locus YDL101C, strain DUN1, stronger effect = lower value
[9] = S. cerevisiae deletion strains, locus YDL108W, strain KIN28, stronger effect = lower value
[10] = S. cerevisiae deletion strains, locus YDL132W, strain cdc53, stronger effect = lower value
[11] = S. cerevisiae deletion strains, locus YDL214C, strain PRR2, stronger effect = lower value
[12] = S. cerevisiae deletion strains, locus YDR052C, strain DBF4, stronger effect = lower value
[13] = S. cerevisiae deletion strains, locus YDR054C, strain cdc34, stronger effect = lower value
[14] = S. cerevisiae deletion strains, locus YDR226W, strain ADK1, stronger effect = lower value
[15] = S. cerevisiae deletion strains, locus YDR477W, strain SNF1, stronger effect = lower value
[16] = S. cerevisiae deletion strains, locus YER123W, strain YCK3, stronger effect = lower value
[17] = S. cerevisiae deletion strains, locus YER133W, strain GLC7, stronger effect = lower value
[18] = S. cerevisiae deletion strains, locus YFL009W, strain cdc4, stronger effect = lower value
[19] = S. cerevisiae deletion strains, locus YFL029C, strain CAK1, stronger effect = lower value
[20] = S. cerevisiae deletion strains, locus YFR003C, strain YPI1, stronger effect = lower value
[21] = S. cerevisiae deletion strains, locus YFR019W, strain FAB1, stronger effect = lower value
[22] = S. cerevisiae deletion strains, locus YFR028C, strain CDC14, stronger effect = lower value
[23] = S. cerevisiae deletion strains, locus YGR040W, strain KSS1, stronger effect = lower value
[24] = S. cerevisiae deletion strains, locus YGR052W, strain FMP48, stronger effect = lower value
[25] = S. cerevisiae deletion strains, locus YGR092W, strain DBF2, stronger effect = lower value
[26] = S. cerevisiae deletion strains, locus YHR030C, strain SLT2, stronger effect = lower value
[27] = S. cerevisiae deletion strains, locus YHR079C, strain IRE1, stronger effect = lower value
[28] = S. cerevisiae deletion strains, locus YHR082C, strain KSP1, stronger effect = lower value
[29] = S. cerevisiae deletion strains, locus YHR205W, strain SCH9, stronger effect = lower value
[30] = S. cerevisiae deletion strains, locus YIL147C, strain SLN1, stronger effect = lower value
[31] = S. cerevisiae deletion strains, locus YJL095W, strain BCK1, stronger effect = lower value
[32] = S. cerevisiae deletion strains, locus YJL128C, strain PBS2, stronger effect = lower value
[33] = S. cerevisiae deletion strains, locus YJL157C, strain FAR1, stronger effect = lower value
[34] = S. cerevisiae deletion strains, locus YJR016C, strain ILV3, stronger effect = lower value
[35] = S. cerevisiae deletion strains, locus YJR066W, strain TOR1 (second series), stronger effect = lower value
[36] = S. cerevisiae deletion strains, locus YJR066W, strain TOR1, stronger effect = lower value
[37] = S. cerevisiae deletion strains, locus YKL048C, strain ELM1, stronger effect = lower value
[38] = S. cerevisiae deletion strains, locus YKL067W, strain YNK1, stronger effect = lower value
[39] = S. cerevisiae deletion strains, locus YKL101W, strain HSL1, stronger effect = lower value
[40] = S. cerevisiae deletion strains, locus YKL193C, strain SDS22, stronger effect = lower value
[41] = S. cerevisiae deletion strains, locus YKL203C, strain TOR2, stronger effect = lower value
[42] = S. cerevisiae deletion strains, locus YLR113W, strain HOG1, stronger effect = lower value
[43] = S. cerevisiae deletion strains, locus YLR133W, strain CKI1, stronger effect = lower value
[44] = S. cerevisiae deletion strains, locus YLR403W, strain SFP1, stronger effect = lower value
[45] = S. cerevisiae deletion strains, locus YML070W, strain DAK1, stronger effect = lower value
[46] = S. cerevisiae deletion strains, locus YMR001C, strain CDC5, stronger effect = lower value
[47] = S. cerevisiae deletion strains, locus YMR205C, strain PFK2 (second series), stronger effect = lower value
[48] = S. cerevisiae deletion strains, locus YMR277W, strain FCP1, stronger effect = lower value
[49] = S. cerevisiae deletion strains, locus YNL006W, strain LST8, stronger effect = lower value
[50] = S. cerevisiae deletion strains, locus YNL020C, strain ARK1, stronger effect = lower value
[51] = S. cerevisiae deletion strains, locus YNL161W, strain CBK1, stronger effect = lower value
[52] = S. cerevisiae deletion strains, locus YNL183C, strain NPR1, stronger effect = lower value
[53] = S. cerevisiae deletion strains, locus YNL207W, strain RIO2, stronger effect = lower value
[54] = S. cerevisiae deletion strains, locus YNL222W, strain SSU72, stronger effect = lower value
[55] = S. cerevisiae deletion strains, locus YNL307C, strain MCK1 (second series), stronger effect = lower value
[56] = S. cerevisiae deletion strains, locus YOL078W, strain AVO1, stronger effect = lower value
[57] = S. cerevisiae deletion strains, locus YOL136C, strain PFK27, stronger effect = lower value
[58] = S. cerevisiae deletion strains, locus YOR061W, strain CKA2, stronger effect = lower value
[59] = S. cerevisiae deletion strains, locus YOR119C, strain RIO1, stronger effect = lower value
[60] = S. cerevisiae deletion strains, locus YOR231W, strain MKK1, stronger effect = lower value
[61] = S. cerevisiae deletion strains, locus YOR329C, strain SCD5, stronger effect = lower value
[62] = S. cerevisiae deletion strains, locus YPL031C, strain PHO85, stronger effect = lower value
[63] = S. cerevisiae deletion strains, locus YPL153C, strain RAD53, stronger effect = lower value
[64] = S. cerevisiae deletion strains, locus YPL204W, strain HRR25, stronger effect = lower value
[65] = S. cerevisiae deletion strains, locus YPL209C, strain IPL1, stronger effect = lower value
[66] = S. cerevisiae deletion strains, locus YPL256C, strain CLN2, stronger effect = lower value
[67] = S. cerevisiae deletion strains, locus YPR025C, strain CCL1, stronger effect = lower value
[68] = S. cerevisiae deletion strains, locus YPR106W, strain ISR1, stronger effect = lower value
[69] = S. cerevisiae deletion strains, locus YPR111W, strain DBF20, stronger effect = lower value
[70] = S. cerevisiae deletion strains, strain NNK1, stronger effect = lower value
[71] = S. cerevisiae deletion strains, strain TSCII, stronger effect = lower value

Measured: normalized growth

Oc1ccc(N=Nc2ccccn2)c(O)c1
active: [1] 0.0954 | [2] 0.0926 | [3] 0.0984 | [4] 0.0929 | [5] 0.0967 | [6] 0.0946 | [7] 0.0969 | [8] 0.103 | [9] 0.0995 | [10] 0.0971 | [11] 0.0962 | [12] 0.0928 | [13] 0.0989 | [14] 0.0953 | [15] 0.102 | [16] 0.108 | [17] 0.103 | [18] 0.0975 | [19] 0.0955 | [20] 0.0966 | [21] 0.0923 | [22] 0.0968 | [23] 0.0983 | [24] 0.121 | [25] 0.0944 | [26] 0.116 | [27] 0.12 | [28] 0.125 | [29] 0.00344 | [30] 0.0967 | [31] 0.104 | [32] 0.102 | [33] 0.0922 | [34] 0.0883 | [35] 0.0985 | [36] 0.114 | [37] 0.113 | [38] 0.101 | [39] 0.0988 | [40] 0.0969 | [41] 0.102 | [42] 0.153 | [43] 0.0924 | [44] 0.00522 | [45] 0.103 | [46] 0.095 | [47] 0.0981 | [48] 0.0981 | [49] 0.1 | [50] 0.0963 | [51] 0.0956 | [52] 0.123 | [53] 0.0923 | [54] 0.0956 | [55] 0.0988 | [56] 0.0959 | [57] 0.0997 | [58] 0.097 | [59] 0.108 | [60] 0.118 | [61] 0.0939 | [62] 0.101 | [63] 0.1 | [64] 0.102 | [65] 0.0941 | [66] 0.155 | [67] 0.0983 | [68] 0.0922 | [69] 0.103 | [70] 0.0965 | [71] 0.0967

COc1ccc(CCNC(=S)NCCc2ccc(OC)c(OC)c2)cc1OC
inactive: S. cerevisiae deletion strains, locus YAL013W, strain DEP1, stronger effect = lower value 0.998 | S. cerevisiae deletion strains, locus YBR229C, strain ROT2, stronger effect = lower value 0.988 | S. cerevisiae deletion strains, locus YCL061C, strain MRC1, stronger effect = lower value 0.993 | [8] 0.989 | S. cerevisiae deletion strains, locus YDR150W, strain NUM1, stronger effect = lower value 0.985 | S. cerevisiae deletion strains, locus YEL061C, strain CIN8, stronger effect = lower value 0.987 | S. cerevisiae deletion strains, locus YGR078C, strain PAC10, stronger effect = lower value 0.981 | [26] 1 | S. cerevisiae deletion strains, locus YHR087W, strain rtc3, stronger effect = lower value 0.979 | S. cerevisiae deletion strains, locus YJL187C, strain SWE1, stronger effect = lower value 0.994 | S. cerevisiae deletion strains, locus YJR043C, strain POL32, stronger effect = lower value 0.993 | S. cerevisiae deletion strains, locus YJR075W, strain HOC1, stronger effect = lower value 1.04 | S. cerevisiae deletion strains, locus YLR039C, strain RIC1, stronger effect = lower value 1.04 | S. cerevisiae deletion strains, locus YLR058C, strain SHM2 (second series), stronger effect = lower value 1 | S. cerevisiae deletion strains, locus YLR085C, strain ARP6, stronger effect = lower value 1.02 | S. cerevisiae deletion strains, locus YLR262C, strain YPT6, stronger effect = lower value 1.02 | S. cerevisiae deletion strains, locus YML094W, strain GIM5, stronger effect = lower value 0.981 | S. cerevisiae deletion strains, locus YMR219W, strain ESC1, stronger effect = lower value 1 | S. cerevisiae deletion strains, locus YMR263W, strain SAP30, stronger effect = lower value 1.06 | S. cerevisiae deletion strains, locus YMR307W, strain GAS1, stronger effect = lower value 1.06 | S. cerevisiae deletion strains, locus YNL128W, strain TEP1, stronger effect = lower value 1.02 | S. cerevisiae deletion strains, locus YNL153C, strain GIM3, stronger effect = lower value 0.992 | S. cerevisiae deletion strains, locus YNL298W, strain CLA4 (second series), stronger effect = lower value 1.01 | S. cerevisiae deletion strains, locus YNL322C, strain KRE1, stronger effect = lower value 0.992 | S. cerevisiae deletion strains, locus YNR030W, strain Alg12, stronger effect = lower value 1 | S. cerevisiae deletion strains, locus YPL055C, strain LGE1, stronger effect = lower value 0.982 | S. cerevisiae deletion strains, locus YPL241C, strain CIN2, stronger effect = lower value 1.08 | S. cerevisiae deletion strains, locus YPR135W, strain CTF4, stronger effect = lower value 1.05 | S. cerevisiae strains, strain wild type, stronger effect = lower value 1.01

COc1cc(CC/C(C)=N\O)ccc1OCc1ccc(Cl)c(Cl)c1
inactive: [1] 0.973 | [2] 0.964 | [3] 0.97 | [4] 0.96 | [5] 0.975 | [6] 0.963 | [7] 0.959 | [8] 0.975 | [9] 0.947 | [10] 0.983 | [11] 0.818 | [12] 0.971 | [13] 0.968 | [14] 0.973 | [15] 0.868 | [16] 0.767 | [17] 0.864 | [18] 0.968 | [19] 0.968 | [20] 0.968 | [21] 0.808 | [22] 0.983 | [23] 0.862 | [24] 0.881 | [25] 0.824 | [27] 0.871 | [28] 0.883 | [29] 0.869 | [30] 0.962 | [31] 0.849 | [32] 0.916 | [33] 0.823 | [34] 0.969 | [35] 0.786 | [36] 0.867 | [37] 0.934 | [38] 0.865 | [39] 0.852 | [40] 0.968 | [41] 0.932 | [43] 0.875 | [44] 0.865 | [45] 0.82 | [46] 0.967 | [47] 0.877 | [48] 0.968 | [49] 0.975 | [50] 0.851 | [51] 0.973 | [52] 0.885 | [53] 0.965 | [54] 0.969 | [55] 0.845 | [56] 0.978 | [57] 0.84 | [58] 0.818 | [59] 0.931 | [60] 0.842 | [61] 0.972 | [62] 0.858 | [63] 0.833 | [64] 0.873 | [65] 0.968 | [66] 0.893 | [67] 0.98 | [68] 0.968 | [69] 0.962 | [70] 0.953 | [71] 0.97
active: [26] 0.831 | [42] 0.816
